Tests used:
Conditions in all cases: concentration: 1 μM, replicates: in singlicate; n = 1
[1] = system: T1, MEK5
T1 construct: gene MAP2K5

[2] = system: T2, MEK6
T2 construct: gene MAP2K6

[3] = system: MELK
[4] = system: MERTK
[5] = system: MET
[6] = system: T3, MINK
T3 construct: gene MINK1

[7] = system: MKK7
[8] = system: MKNK1
[9] = system: MKNK2
[10] = system: T4, MLCK
T4 construct: gene MYLK3
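Also: KINOMEscan kinase panel screen.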

SMILES	%Inh [1] [%]	%Inh [2] [%]	%Inh [3] [%]	%Inh [4] [%]	%Inh [5] [%]	%Inh [6] [%]	%Inh [7] [%]	%Inh [8] [%]	%Inh [9] [%]	%Inh [10] [%]
CN1CCN(Cc2ccc(NC(=O)Nc3ccc(N(C)c4ccnc(Nc5ccc(CS(C)(=O)=O)cc5)n4)cc3)cc2)CC1.Cl [GW827654]	99.1	0	32	72	67	95.6	0	96.7	100	26
CCNC(=O)/C=C/c1n[nH]c2cc(Sc3ccccc3C(=O)NC)ccc12	45	0	7	20	13	56	0	0	1	0
CCNc1nccc(-c2c(-c3ccc(F)cc3)ncn2C2CCN(C)CC2)n1	19	15	11	25	0	30	0	0	0	0
COc1cc(Nc2nccc(N3CCC(NS(=O)(=O)c4ccc(NC(C)=O)cc4)CC3)n2)cc(OC)c1OC [GSK1379825]	88	24	19	38	0	0	15	0	83	0
CC(C)NCC(Cc1ccccc1)NC(=O)c1cc(Br)c(-c2ccnc3[nH]ccc23)s1.Cl.Cl (centres unmarked) [GSK1383281]	3	79	97.5	39	17	37	0	0	90.5	13
CN(C)c1ncnc2nc[nH]c12 [SKF-31736]	51	0	0	10	0	2	20	0	0	0
Nc1ncnc2scc(-c3ccc(NC(=O)Cc4cc(F)ccc4F)cc3)c12.O=C(O)C(F)(F)F [SB-731254-M]	99.7	11	4	14	0	35	0	0	47	60
CCn1c(-c2nonc2N)nc2c(-c3ccccc3)ncc(OCCCN)c21.O=C(O)C(F)(F)F.O=C(O)C(F)(F)F [GSK260205]	92.8	0	20	7	21	95.7	0	0	1	9
CN(C)CCOc1ccc(-c2cc(-c3ccc(Cl)c(O)c3)c(-c3ccncc3)[nH]2)cc1.Cl.Cl [SB-684387]	21	0	15	0	43	36	0	7	4	13
Cc1ccc(O)cc1Nc1ccnc2cc(-c3ccc(CN4CCCCC4)o3)ccc12 [GW557777]	97.9	15	0	13	0	38	0	0	0	0
COc1cccc(C2=C(Nc3cccc(O)c3)C(=O)NC2=O)c1 [SB-390771]	71	2	27	18	21	18	20	11	5	0
Fc1cc(Cl)ccc1Nc1ccnc2cc(-c3ccc(CN4CCOCC4)o3)ccc12 [GW560109]	99.8	0	0	28	51	58	10	13	77	0
c1ccc(Oc2ccc(Nc3ccnc4cc(-c5ccc(CN6CCCCC6)o5)ccc34)cc2)nc1 [GW567143]	100	0	0	50	11	25	0	7	37	0
Cc1ccc(-c2ccc3occ(-c4ccc(S(C)=O)cc4)c3c2)nn1 (centres unmarked)	0	0	0	0	0	0	0	0	0	5
COc1cccc2c(-c3ccncc3)c(-c3ccc(F)cc3)nn12 [GW468513]	33	0	0	0	84	78	0	22	0	6
O=C(Nc1n[nH]c2cc(-c3cccs3)ccc12)C1CC1 [SB-731284]	33	0	0	0	0	67	0	31	28	71
CC(C)c1nc(-c2cccc(NS(=O)(=O)c3c(F)cccc3F)c2)c(-c2ccnc(Nc3ccc(N4CCOCC4)nc3)n2)s1.Cl [GSK1723980]	99.9	37	47	50	42	17	0	10	98.8	0
Nc1ncc(-c2ccc3nccc(-c4ccncc4)c3c2)cc1S(=O)(=O)N1CCCCC1 [GSK1693850]	50	12	36	35	0	31	0	2	6	0
COc1ccc(NC(=O)c2ccoc2)cc1-c1ccc(C(=O)NCC2CC2)cc1 [GW810437]	41	16	29	0	0	7	0	0	13	0
Cc1cccc(Nc2nc(N[C@H]3CCCC[C@H]3N)ncc2C(N)=O)c1.Cl [GSK986310]	98.4	5	0	64	0	73	0	0	17	13
Cc1ccc(Nc2ccnc(Nc3ccc(C)c(F)c3)n2)cc1O.Cl [GW582868]	92.8	0	0	38	0	0	0	0	7	24
COc1ccc(C2=C(Nc3cccc(O)c3)C(=O)NC2=O)cc1 [SB-390766]	17	0	99.4	28	0	0	73	93.5	17	2

SMILES	%Inh [1] [%]	%Inh [2] [%]	%Inh [3] [%]	%Inh [4] [%]	%Inh [5] [%]	%Inh [6] [%]	%Inh [7] [%]	%Inh [8] [%]	%Inh [9] [%]	%Inh [10] [%]
Cc1cc(-c2c(-c3ccc(F)cc3)ncn2CCCN2CCOCC2)nc(N)n1 [SB-222517]	26	29	0	0	0	15	0	0	0	0
COC(=O)Nc1nc2ccc(Oc3ccc(NC(=O)Nc4cc(C(F)(F)F)ccc4F)cc3)cc2[nH]1.Cl [GW654607]	94.2	7	0	98.5	88	15	0	73	94.9	0
Cc1nn2c(=O)cc(N3CCO[C@H](C)C3)nc2n1Cc1cccc(Cl)c1Cl [GSK2373693]	19	0	2	17	0	0	0	0	19	0
Cn1cc(-c2ccc3c(c2)CCN3C(=O)Cc2cc(F)cc(C(F)(F)F)c2)c2c(N)ncnc21 [GSK2635225]	33	0	0	63	21	7	4	0	2	0
Cn1cc(-c2cnc(N)c3c(-c4ccc5c(c4)CCN5C(=O)Cc4ccccc4)csc23)cn1 [GSK2593074]	99.8	7	0	90	79	16	0	0	0	0
O=C(Nc1c(F)cccc1F)c1cc(C(=O)c2ccccc2F)c[nH]1 [GSK1326180]	20	0	0	18	0	47	0	10	0	2
Cc1ccccc1CC(=O)N1CCc2cc(-c3cn(C)c4ncnc(N)c34)ccc21 [GSK2603346]	99.9	73	7	46	70	0	0	7	55	6
Fc1cc(Cl)ccc1Nc1ccnc2cc(-c3ccc(CN4CCSCC4)o3)ccc12 [GW560106]	99.8	0	0	40	28	63	0	1	45	5
CN(c1ccc2c(c1)nc(NCc1ccccc1)n2C)c1ccnc(Nc2ccc(CS(C)(=O)=O)cc2)n1.Cl [GW811603]	89	0	17	36	46	0	23	54	43	0
COc1ccc(C)c(Nc2ccnc(Nc3ccc(-c4cnc[nH]4)cc3)n2)c1.Cl [GW784041]	99.7	0	34	7	15	44	0	8	0	0
Cc1ccc(NC(=O)c2ccc(Cl)c(Cl)c2)cc1-c1ccc(C(=O)Nc2ccncc2)cc1 [GSK1398460]	27	5	0	36	0	6	0	11	0	0
CN(c1ccc(NC(=O)Nc2cccc(Cl)c2)cc1)c1ccnc(N)n1.Cl [GW830707]	48	0	11	0	1	0	17	52	95.6	10
O=C(O)C(F)(F)F.O=c1[nH]ccc2nc(N[C@@H]3CCNC3)nc(Nc3cc(Cl)cc(Cl)c3)c12 [GSK2188764]	100	34	100	51	0	97.6	20	0	14	99.1
CC(C)(C)c1ccc(C(=O)Nc2cn3cc(-n4ccnc4)ccc3n2)cc1	99	0	0	0	0	18	0	8	0	19
CCOc1nccc(-c2c(-c3ccc(F)cc3)ncn2C2CCNCC2)n1 [SB-249175]	26	18	0	18	0	49	7	57	46	2
CS(=O)(=O)c1cccc(CNc2nc(Nc3ccc4c(c3)CCC(=O)N4)ncc2C(F)(F)F)c1	48	0	26	56	83	85	0	0	58	0
Cn1cc(-c2ccc3c(c2)CCN3C(=O)Cc2cc(F)cc(F)c2F)c2c(N)ncnc21 [GSK2634140]	98.9	0	12	38	68	21	0	5	1	11
COc1cc(Nc2ccnc3cc(-c4ccncc4)ccc23)cc(OC)c1OC.Cl [GW494610]	99.8	0	18	13	13	95.1	23	28	14	0
COc1cc(Nc2nccc(N3CCC(NC(=O)Nc4ccc5c(c4)OCO5)C3)n2)cc(OC)c1OC (centres unmarked) [GSK1379766]	98.8	0	0	40	12	0	0	14	66	0
Cl.N#CCc1ccc(Nc2nccc(Nc3ccc(Oc4ccccc4)cc3)n2)cc1 [GW639905]	99.9	0	0	0	0	0	0	0	33	0
COc1cccc(-c2nc(-c3ccccc3)[nH]c2-c2ccncc2)c1 [SB-610250]	26	100	14	9	0	10	0	22	5	0
O=C(Nc1n[nH]c2nc(-c3ccccc3)ccc12)C1CC1 [SB-708999]	76	0	13	27	0	71	31	30	1	62

SMILES	%Inh [1] [%]	%Inh [2] [%]	%Inh [3] [%]	%Inh [4] [%]	%Inh [5] [%]	%Inh [6] [%]	%Inh [7] [%]	%Inh [8] [%]	%Inh [9] [%]	%Inh [10] [%]
COC(=O)Nc1nc2ccc(Oc3ccc(CC(=O)Nc4cc(C(F)(F)F)ccc4F)cc3)cc2[nH]1 [GW680903]	31	0	0	44	0	0	8	13	3	0
Cc1ccc(C)c(NC(=O)Nc2ccc(C)c(-c3ccc(C(=O)Nc4ccncc4)cc3)c2)c1 [GSK1398473]	3	0	81	22	0	6	0	0	4	0
O=C(O)C(F)(F)F.O=c1[nH]ccc2nc(N[C@@H]3CCNC3)nc(Nc3ccc4c(c3)S(=O)(=O)CC4)c12 [GSK2181306]	99.9	68	92.2	91.7	26	96.6	0	3	24	98.1
CC(C)c1nc(-c2ccc(F)c(NS(=O)(=O)c3c(F)cccc3F)c2)c(-c2ccnc(Nc3ccc(N4CCOCC4)nc3)n2)s1 [GSK1804250]	100	22	45	54	70	26	15	21	11	0
Cc1ccc(O)cc1Nc1ccnc2ccc(C(C)(C)C)cc12 [GW856805]	86	25	8	46	0	10	40	0	30	4
O=C(Nc1n[nH]c2nc(-c3ccccc3O)ccc12)C1CC1 [SB-711880]	63	0	0	27	0	74	0	0	38	57
COc1cccc(CC(=O)N2CCc3cc(-c4cn(C)c5ncnc(N)c45)ccc32)c1 [GSK2608899]	99.7	0	13	75	75	19	0	9	14	10
CSc1ccc(NC2=C(c3ccc(Cl)cc3)C(=O)NC2=O)cc1 [SB-317658]	22	3	0	0	0	0	0	14	0	29
Cl.Cl.NCC(NC(=O)c1cc(-c2cccnc2)c(-c2ccnc3[nH]ccc23)s1)c1ccccc1 (centres unmarked) [GSK1323434]	59	0	20	13	0	80	0	0	56	51
Cc1cc(-c2ccnc(Nc3cccc(C#N)c3)n2)cc(C)c1O [GSK1440913]	23	35	0	42	38	52	36	2	2	77
COC(=O)Nc1nc2cc(Oc3ccc(NC(=O)Nc4cccc(SC)c4)cc3)ccc2[nH]1.Cl [GW697999]	55	0	0	89	21	23	0	32	65	0
Nc1ncc(-c2cn[nH]c2)c2scc(-c3ccc4c(c3)CCN4C(=O)Cc3ccccc3)c12 [GSK2593067]	99.9	0	32	73	77	33	34	0	11	6
Nc1cccc(-c2ccc3c(N)n[nH]c3c2)c1 [GSK2193613]	64	0	0	0	6	73	0	2	64	95.4
Cc1ccc(NC(=O)c2ccnc(N3CCCCC3)c2)cc1-c1ccc(C(=O)NCC2CC2)cc1 [GW775610]	1	6	0	3	0	5	0	0	33	0
CN(c1ccc(F)c(NC(=O)c2cccc(OC(C)(C)C#N)c2Cl)c1)c1ccc2nc(NC(=O)C3CC3)sc2n1	99.8	0	0	30	24	54	39	0	22	0
Cc1cccc(Nc2nc(NCCN)ncc2C(N)=O)c1 [GSK1292139]	99.2	19	1	3	29	87	0	13	15	14
Cl.Cl.NC(CNC(=O)c1cc(Br)c(-c2ccnc3[nH]ccc23)s1)c1ccccc1 (centres unmarked) [GSK1322949]	59	0	74	58	22	69	0	68	99.9	70
O=C1NC(=O)C(c2ccccc2Cl)=C1Nc1cccc(Cl)c1 [SB-342409]	53	0	0	1	0	0	23	0	18	3
CNc1nccc(-c2ccc3c(N)n[nH]c3c2)n1 [GSK2206003]	49	9	61	21	0	59	0	41	97.9	76
Cl.O=C(Nc1ccc(Oc2ccc3[nH]c(NC(=O)c4ccco4)nc3c2)cc1)Nc1cc(C(F)(F)F)ccc1F [GW683134]	85	0	0	99.6	83	0	0	46	93.5	15
N#Cc1cnc2cc(-c3cnc(CNCCN4CCOCC4)s3)ccc2c1Nc1ccc(Oc2ccccc2)cc1 [GW664114]	99.9	0	15	72	7	95.2	6	6	6	0
